# Reference: publication PMC7862700, “An all-to-all approach to the identification of sequence-specific readers for epigenetic DNA modifications on cytosine”
# How the values were obtained:
# Assay in all cases: DAPPL (digital affinity profiling via proximity ligation, sequencing); 10 mM Tris-HCl pH 7.5, 50 mM NaCl, 1 mM DTT, 4% glycerol, room temperature, 30 min; GST-TFs on glutathione beads, 16-mer random dsDNA library, 0.1% formaldehyde crosslink after washing; high values mean tight binding
# Details in all cases: protein: recombinant; tags: N-terminal GST; dsDNA, one strand shown
# FLI1 = biological target: T1, FLI1 (Homo sapiens, UniProt Q01543 1-452)
# T1 sequence: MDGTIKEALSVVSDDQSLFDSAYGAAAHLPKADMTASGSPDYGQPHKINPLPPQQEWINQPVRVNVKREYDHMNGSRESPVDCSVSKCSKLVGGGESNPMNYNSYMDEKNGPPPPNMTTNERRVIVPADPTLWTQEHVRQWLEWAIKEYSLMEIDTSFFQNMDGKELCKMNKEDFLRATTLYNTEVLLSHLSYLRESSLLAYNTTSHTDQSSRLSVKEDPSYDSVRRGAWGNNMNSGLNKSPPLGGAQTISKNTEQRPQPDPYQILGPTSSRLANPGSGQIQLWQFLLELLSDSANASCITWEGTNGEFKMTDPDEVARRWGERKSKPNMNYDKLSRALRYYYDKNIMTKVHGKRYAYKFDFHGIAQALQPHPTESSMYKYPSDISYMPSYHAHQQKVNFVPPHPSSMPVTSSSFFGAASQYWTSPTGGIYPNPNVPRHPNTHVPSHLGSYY
# Outline: (§1)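 Human transcription factors were made in yeast as GST fusions, captured on glutathione beads and barcoded with DNA. With a tag-only sample included, the pool was incubated with 200 nmole of a random double-stranded 16-mer DNA library in Tris/NaCl/DTT/glycerol buffer at room temperature for 30 min, then crosslinked with 0.1% formaldehyde after washing, ligated by proximity, amplified and sequenced. For binding signal, each hexamer's read frequency for a factor is divided by its frequency for the tag-only sample.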
# ELK1 = biological target: T2, ELK1 (Homo sapiens, UniProt P19419 1-428)
# T2 sequence: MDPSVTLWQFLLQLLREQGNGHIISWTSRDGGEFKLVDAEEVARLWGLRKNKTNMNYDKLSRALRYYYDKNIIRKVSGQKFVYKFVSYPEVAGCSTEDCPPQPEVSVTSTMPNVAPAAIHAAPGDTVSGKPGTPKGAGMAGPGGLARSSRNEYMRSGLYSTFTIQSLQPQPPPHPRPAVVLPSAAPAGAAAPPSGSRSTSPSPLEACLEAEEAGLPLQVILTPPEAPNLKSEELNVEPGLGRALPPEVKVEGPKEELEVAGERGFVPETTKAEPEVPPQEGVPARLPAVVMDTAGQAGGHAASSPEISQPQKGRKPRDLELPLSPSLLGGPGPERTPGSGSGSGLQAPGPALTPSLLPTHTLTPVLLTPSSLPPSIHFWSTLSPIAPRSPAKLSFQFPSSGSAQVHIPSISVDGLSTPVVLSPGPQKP
# Outline: as §1
# GABPA = biological target: T3, GABPA (Homo sapiens, UniProt Q06546 1-454)
# T3 sequence: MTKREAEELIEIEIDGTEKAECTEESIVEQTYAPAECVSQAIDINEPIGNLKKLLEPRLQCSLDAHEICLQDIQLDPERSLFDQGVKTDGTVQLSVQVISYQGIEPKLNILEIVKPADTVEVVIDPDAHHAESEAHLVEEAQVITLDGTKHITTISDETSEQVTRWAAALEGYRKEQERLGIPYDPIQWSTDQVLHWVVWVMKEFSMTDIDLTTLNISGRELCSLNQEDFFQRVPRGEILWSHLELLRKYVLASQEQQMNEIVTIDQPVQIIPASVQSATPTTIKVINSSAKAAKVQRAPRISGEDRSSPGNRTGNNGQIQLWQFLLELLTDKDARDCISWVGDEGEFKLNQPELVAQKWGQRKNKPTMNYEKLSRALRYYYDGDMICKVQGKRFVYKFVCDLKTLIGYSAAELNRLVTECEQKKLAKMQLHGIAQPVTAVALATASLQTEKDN
# Outline: as §1
# ERG = biological target: T4, ERG (Homo sapiens, UniProt P11308 1-479)
# T4 sequence: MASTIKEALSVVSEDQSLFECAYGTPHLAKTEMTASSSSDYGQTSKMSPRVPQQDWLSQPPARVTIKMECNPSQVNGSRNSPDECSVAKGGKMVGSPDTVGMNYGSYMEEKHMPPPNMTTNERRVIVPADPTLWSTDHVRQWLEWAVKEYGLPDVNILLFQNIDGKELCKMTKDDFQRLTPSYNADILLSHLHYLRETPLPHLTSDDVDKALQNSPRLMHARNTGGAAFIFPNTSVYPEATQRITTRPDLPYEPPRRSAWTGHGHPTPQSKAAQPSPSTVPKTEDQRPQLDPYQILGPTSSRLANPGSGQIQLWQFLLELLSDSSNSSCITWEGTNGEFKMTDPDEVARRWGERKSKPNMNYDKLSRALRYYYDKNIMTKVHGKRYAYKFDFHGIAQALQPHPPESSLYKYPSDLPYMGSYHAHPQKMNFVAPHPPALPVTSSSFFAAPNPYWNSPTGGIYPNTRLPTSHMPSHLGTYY
# Outline: as §1
# ELF1 = ELF1 (Homo sapiens, UniProt P32519 1-619)
# ELF1, sequence (P32519 whole entry): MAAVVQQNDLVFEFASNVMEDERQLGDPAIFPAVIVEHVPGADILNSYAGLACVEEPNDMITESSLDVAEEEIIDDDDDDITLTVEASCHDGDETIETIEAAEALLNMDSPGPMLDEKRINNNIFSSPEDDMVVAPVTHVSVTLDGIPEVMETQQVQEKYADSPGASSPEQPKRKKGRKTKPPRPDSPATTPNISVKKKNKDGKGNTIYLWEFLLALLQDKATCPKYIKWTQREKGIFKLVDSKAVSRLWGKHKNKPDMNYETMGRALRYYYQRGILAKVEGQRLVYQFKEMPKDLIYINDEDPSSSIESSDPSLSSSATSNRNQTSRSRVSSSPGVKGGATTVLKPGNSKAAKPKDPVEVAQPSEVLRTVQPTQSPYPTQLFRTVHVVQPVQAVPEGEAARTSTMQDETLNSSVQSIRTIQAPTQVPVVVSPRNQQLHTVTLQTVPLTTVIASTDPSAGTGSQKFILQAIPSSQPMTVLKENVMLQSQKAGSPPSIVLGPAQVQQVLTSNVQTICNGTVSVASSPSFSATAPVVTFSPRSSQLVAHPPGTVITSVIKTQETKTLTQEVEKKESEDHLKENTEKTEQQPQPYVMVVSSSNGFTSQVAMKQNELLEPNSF
# Outline: as §1
# EHF = biological target: T5, EHF (Homo sapiens, UniProt Q9NZC4 1-300)
# T5 sequence: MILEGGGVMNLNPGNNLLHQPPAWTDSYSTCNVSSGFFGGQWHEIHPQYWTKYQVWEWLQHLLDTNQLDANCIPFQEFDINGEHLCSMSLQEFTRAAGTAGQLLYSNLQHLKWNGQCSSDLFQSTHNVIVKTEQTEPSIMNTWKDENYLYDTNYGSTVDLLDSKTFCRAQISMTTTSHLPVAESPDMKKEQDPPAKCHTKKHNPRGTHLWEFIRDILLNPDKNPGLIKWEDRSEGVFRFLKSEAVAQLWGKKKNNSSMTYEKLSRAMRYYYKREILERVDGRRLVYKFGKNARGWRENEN
# Outline: as §1
# SPI1 = SPI1 (Homo sapiens, UniProt P17947 1-270)
# Outline: as §1
# SPIB = SPIB (Homo sapiens, UniProt Q01892 1-262)
# SPIB, sequence (Q01892 whole entry): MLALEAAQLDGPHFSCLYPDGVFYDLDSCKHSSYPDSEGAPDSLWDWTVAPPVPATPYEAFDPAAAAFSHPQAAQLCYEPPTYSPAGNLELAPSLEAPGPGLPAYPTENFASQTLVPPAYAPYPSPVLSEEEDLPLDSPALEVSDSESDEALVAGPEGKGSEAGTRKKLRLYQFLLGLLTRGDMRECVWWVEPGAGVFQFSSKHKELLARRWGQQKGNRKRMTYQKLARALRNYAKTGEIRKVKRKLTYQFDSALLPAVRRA
# Outline: as §1
# ELK3 = biological target: T6, ELK3 (Homo sapiens, UniProt P41970 1-407)
# T6 sequence: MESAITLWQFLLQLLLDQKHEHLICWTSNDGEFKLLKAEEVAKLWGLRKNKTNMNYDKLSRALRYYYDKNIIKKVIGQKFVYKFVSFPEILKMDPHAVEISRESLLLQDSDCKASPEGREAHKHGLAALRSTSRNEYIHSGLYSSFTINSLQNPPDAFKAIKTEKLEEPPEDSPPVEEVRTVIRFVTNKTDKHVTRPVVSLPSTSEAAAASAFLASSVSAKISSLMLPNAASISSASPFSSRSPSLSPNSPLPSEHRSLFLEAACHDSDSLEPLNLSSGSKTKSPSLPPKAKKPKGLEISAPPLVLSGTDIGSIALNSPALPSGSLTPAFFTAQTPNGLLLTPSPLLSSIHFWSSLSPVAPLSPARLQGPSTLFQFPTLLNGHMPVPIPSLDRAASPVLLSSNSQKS
# Outline: as §1
sequence,measurement,setting,value
CTATAC,binding signal,FLI1,"1.28 fold enrichment (6-mer frequency, TF over GST control)"
same,binding signal,ELK1,"1.22 fold enrichment (6-mer frequency, TF over GST control)"
same,binding signal,GABPA,"1.35 fold enrichment (6-mer frequency, TF over GST control)"
same,binding signal,ERG,"1.24 fold enrichment (6-mer frequency, TF over GST control)"
same,binding signal,ELF1,"1.31 fold enrichment (6-mer frequency, TF over GST control)"
same,binding signal,EHF,"1.21 fold enrichment (6-mer frequency, TF over GST control)"
same,binding signal,SPI1,"1.21 fold enrichment (6-mer frequency, TF over GST control)"
same,binding signal,SPIB,"1.16 fold enrichment (6-mer frequency, TF over GST control)"
same,binding signal,ELK3,"1.21 fold enrichment (6-mer frequency, TF over GST control)"
